An excerpt weighted towards active compounds, which were near 5.2% of everything screened.
SMARCA2 act = activators of SMARCA2 function; activation, % at 9.1 µM; MG213 cells, MMTV-luciferase reporter, dexamethasone, overnight; AID 652017; hit rate 1% among 370,000; in the data active = activation above about 7.8%
NadD block = inhibitors of Staphylococcus aureus NadD; purified NadD enzyme, colorimetric absorbance read-out; inhibition, % at 20 µM; hit rate 0.78% among 360,000; AID 602399; in the data active = inhibition above about 26%
GRIN3A LBD mod = modulates the human NR3A ligand-binding domain; NR3A LBD differential scanning fluorimetry, Tm shift; 0% = protein alone, 100% = glycine-bound protein; Tm shift relative to glycine control, % at 25 µM; hit rate 2.5% among 340,000;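 active = melting temperature shift of at least 10% of the positive control shift, at one fixed dose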
Vif imaging = inhibitors of HIV Vif; HEK293T cells, Vif self-association by quenched fluorescence, imaging, 24 h; inhibition, % at 7.49 µM; hit rate 0.35% among 340,000; AID 602346; in the data active = inhibition above about 50%, passing the limit was not always enough; inconclusive = no clear call, values can overlap the other calls; inactive = below about 31%
SKN-1 inh = inhibitors of C. elegans SKN-1; C. elegans VP596 Pgst-4::GFP/RFP ratio, acrylamide-induced, 24 h; inhibition, % at 21.8 µM; hit rate 0.49% among 360,000;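 active = interference check ratio from 0.5 to 1.5 plus GFP to RFP signal ratio inhibition reaching or exceeding a fixed threshold, cut at about 30% in these data, passing the limit was not always enough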
esBAF inh = inhibitors of esBAF chromatin remodeling in mouse ES cells; Bmi1-luciferase knock-in reporter, 24 h; 100% = twice the neutral-well signal; reporter increase, % at 12.5 µM; hit rate 2% among 350,000; in the data active = activation above about 40%; inconclusive = no clear call, values can overlap the other calls;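 note: a rise in the Bmi1 reporter signal indicates esBAF inhibition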
Of the large screens only hits and unclear results are named; the others gave an inactive call; ! = not confirmed by another sample.

COC(=O)c1sccc1NC(=O)Nc1cc(C)cc(C)c1	esBAF inh 80
Nc1nnc(COc2ccc(Br)cc2Br)s1	esBAF inh 69
COc1ccc(NC(=O)c2cc(-c3cc(Cl)ccc3C)n[nH]2)cn1	none (no result: GRIN3A LBD mod)
CCc1ccc(CNc2ccc3c(c2)ncn3C)cc1	none (no result: esBAF inh)
COc1ccc(NS(=O)(=O)c2cc(C(=O)N3CCN(C(C)=O)CC3)ccc2Cl)cc1	none
Cc1nc(-c2ccc(Cl)cc2)sc1C1(C)CC(c2cccc(F)c2)=NO1 (stereo not given)	esBAF inh 46
CSc1nccc(N2CCN(c3ccc(F)cc3)CC2)n1	none
Cc1ccc(CNC(=O)C2(S(=O)(=O)c3ccccc3)CC=CC2)cc1	esBAF inh 73.2 (no result: SMARCA2 act)
Cc1ccc(NC(=O)Cn2c3ccc(F)cc3c3nc4n(c(=O)c32)CCS4)cc1F	GRIN3A LBD mod 12
COc1ccc2oc(C(=O)N(C)CCOc3ccccc3)c(C)c2c1	none (no result: Vif imaging, esBAF inh)
COc1ccc(NC(=O)Nc2cccc3c2O[C@@H](CN(C)S(=O)(=O)c2ccc(Cl)cc2)[C@H](C)CN([C@@H](C)CO)C3=O)cc1	none (no result: SMARCA2 act, NadD block, GRIN3A LBD mod, Vif imaging, SKN-1 inh)
Cc1ccc(NC(=O)Nc2ccc3c(c2)CCC3)c(C)c1	none
CCOc1ccc(NC(=O)c2cccc3ccccc23)cc1	GRIN3A LBD mod 41.9, esBAF inh 42.6
COc1cccc(NC(=O)N2CCc3nc(Nc4ccc(C(C)C)cc4)ncc3C2)c1	esBAF inh 70 (no result: GRIN3A LBD mod)
COc1ccc(-c2sc3ccccc3c2-c2ccc(O)cc2)cc1	GRIN3A LBD mod 13.6
COc1cccc(NC(=O)c2ccc(NS(=O)(=O)c3cccs3)cc2)c1	none
COc1ccc(NC(=S)NCc2ccc(F)cc2)cc1	esBAF inh 42
Cc1ccc(OCCNc2ccc(C(F)(F)F)cc2[N+](=O)[O-])cc1	none (no result: esBAF inh)
C[C@H](CO)N1C[C@H](C)[C@@H](CN(C)S(=O)(=O)c2ccc(Cl)cc2)Oc2ccc(NC(=O)C3CCCCC3)cc2C1=O	none (no result: SMARCA2 act, NadD block, GRIN3A LBD mod, Vif imaging, SKN-1 inh)
O=C(NCc1ccc2c(c1)OCO2)c1cccc(N2CCCC2=O)c1	SKN-1 inh 42.6 (no result: Vif imaging)
CC(C)C1CC(=O)NC(SCC(=O)Nc2ccc(Br)cc2)=C1C#N (stereo not given)	esBAF inh 99
CCn1c(N)nc2ccccc21	esBAF inh 53
COc1ccc(Br)cc1C(=O)Nc1ccc(NC(=O)c2ccco2)cc1	GRIN3A LBD mod 18 (no result: esBAF inh)
C/C(=N\Nc1cc(-c2ccccc2)nc(-c2ccc(Br)cc2)n1)c1cccc(N)c1	GRIN3A LBD mod 29.0
COc1cccc(S(=O)(=O)N2CC[C@@H]3[C@@H](CO)Nc4ccc(C#Cc5ccccc5)cc4[C@@H]32)c1	none (no result: SMARCA2 act, NadD block, GRIN3A LBD mod, Vif imaging, SKN-1 inh)
O=C(O)C[C@H]1CC[C@H](NC(=O)Nc2ccccc2)[C@H](CO)O1	none (no result: SMARCA2 act, NadD block, GRIN3A LBD mod, Vif imaging, SKN-1 inh)
O=C(N=Nc1c(O)[nH]c2ccc(F)cc12)c1ccc(NS(=O)(=O)c2cccs2)cc1	NadD block 39
COc1ccc(Nc2nc(N)nc(C(F)(F)F)n2)c(OC)c1	none
COc1ccc(NC(=S)Nc2ccc3nccnc3c2)cc1	esBAF inh 65
CCN(CC)C(=O)Cn1cc(C(=O)C(=O)NCCCN2CCOCC2)c2ccccc21	none
COc1ccc(NC(=O)N(C)C[C@@H]2Oc3ccc(NC(=O)C4CC4)cc3C(=O)N([C@@H](C)CO)C[C@@H]2C)cc1	none (no result: SMARCA2 act, NadD block, GRIN3A LBD mod, Vif imaging, SKN-1 inh)
Cc1ccccc1-c1cnc2c(c1)C(=O)N([C@H](C)CO)C[C@@H](C)[C@H](CN(C)Cc1cncnc1)O2	none (no result: SMARCA2 act, NadD block, GRIN3A LBD mod, Vif imaging, SKN-1 inh)
COc1ccc(C(O)c2nc(-c3cnc4ccccc4c3)cs2)cc1 (stereo not given)	esBAF inh 49.0 (no result: GRIN3A LBD mod)
COc1ccc(S(=O)(=O)N2CCOCC2)cc1NC(=O)c1cccc(-n2cccc2)c1	none (no result: Vif imaging)
O=S(=O)(c1ccc(N2CCCC2)cc1)C(F)(F)F	SKN-1 inh 42
O=C(Nc1ccc2nc3n(c(=O)c2c1)CCCCC3)c1ccccc1[N+](=O)[O-]	none
CC(C)COc1ccc(CNC(=S)Nc2ccccc2)cc1Cl	GRIN3A LBD mod 15
CSc1nc2ccccc2cc1/C=C(\C#N)c1ccccc1	GRIN3A LBD mod 19
O=C(CN1C(=O)/C(=C/c2cccc(Br)c2)SC1=S)Nc1cccnc1	none
CCCCNC(=O)c1ccc(CNc2c(N3CCC(C(=O)OCC)CC3)c(=O)c2=O)cc1	GRIN3A LBD mod 11!
CCn1c(CCc2ccccc2)nc2ccccc21	esBAF inh 42
O=c1c(Cl)c(N/N=C/c2ccc(Br)cc2)cnn1-c1ccccc1	GRIN3A LBD mod 13.2 (no result: Vif imaging)
Nc1ccc2c(c1)sc1ccccc12	SKN-1 inh 54 (no result: esBAF inh)
Cc1ccc(C(=O)Nc2ncc(Cc3ccc(F)cc3)s2)o1	SMARCA2 act 7.9
CCn1c(=O)c(C(=O)Nc2ccccc2C)c(O)c2ccccc21	esBAF inh 44.4
O=C(NNc1c2ccccc2nc2ccccc12)c1ccc(Cl)cc1	SKN-1 inh 41.1
COc1ccc(CN(C)C[C@@H]2Oc3ccc(NC(=O)C4CC4)cc3C(=O)N([C@@H](C)CO)C[C@H]2C)cc1	none (no result: SMARCA2 act, NadD block, GRIN3A LBD mod, Vif imaging, SKN-1 inh)
Oc1nc(Nc2ccccc2)sc1/C=C1\C=Nc2ccccc21	GRIN3A LBD mod 27.4, esBAF inh 61.5
C[C@@H]1CN([C@H](C)CO)C(=O)Cc2cc(NS(=O)(=O)c3ccccc3)ccc2O[C@H]1CN(C)C(=O)Nc1ccc2c(c1)OCO2	none (no result: SMARCA2 act, NadD block, GRIN3A LBD mod, Vif imaging, SKN-1 inh)
O=C(Nc1ccc2c(c1)Cc1ccccc1-2)c1cc2ccccc2o1	none (no result: esBAF inh)
CC(C)OC(=O)c1ccc(NC(=O)c2ccco2)cc1	esBAF inh 61
Cc1ccc(NC(=O)c2nc[nH]c2C(=O)N2CCN(C(=O)OC(C)(C)C)CC2)cc1	GRIN3A LBD mod 12
O=c1c(-c2ccccc2)c(-c2ccccc2)oc2cc(O)cc(O)c12	GRIN3A LBD mod 20
O=C(CCN1C(=O)/C(=C/C=C/c2ccccc2)SC1=S)Nc1nccs1	NadD block 41.1
Cc1ccc(C(=O)NC2CCCCCCC2)cc1S(=O)(=O)N1CCOCC1	GRIN3A LBD mod 34 (no result: esBAF inh)
Cc1nn(C)cc1C(C)NC(=O)c1cc(COc2ccc(F)c(F)c2)on1 (stereo not given)	none
C/C=C/c1cnc2c(c1)C(=O)N([C@@H](C)CO)C[C@H](C)[C@@H](CN(C)C(=O)CCN1CCCCC1)O2	none (no result: SMARCA2 act, NadD block, GRIN3A LBD mod, Vif imaging, SKN-1 inh)
C[C@@H]1CCCCO[C@@H](CN(C)Cc2ccncc2)[C@H](C)CN([C@H](C)CO)C(=O)c2cc(NC(=O)C3CCCCC3)ccc2O1	none (no result: SMARCA2 act, NadD block, GRIN3A LBD mod, Vif imaging, SKN-1 inh)
CN(C)S(=O)(=O)c1cccc(NC(=O)C2Cc3ccccc3CN2C(=O)c2ccco2)c1 (stereo not given)	esBAF inh 44
Cc1c(C(=O)OC/C(O)=C(\C#N)c2nc3ccccc3[nH]2)oc2ccccc12	none (no result: esBAF inh)
C[C@H]1CN([C@@H](C)CO)C(=O)Cc2cc(NS(=O)(=O)c3ccc(Cl)cc3)ccc2O[C@H]1CN(C)C(=O)Nc1cccc2ccccc12	none (no result: SMARCA2 act, NadD block, GRIN3A LBD mod, Vif imaging, SKN-1 inh)
C[C@H](NC(=O)C[C@H]1C[C@@H]2c3cc(NS(C)(=O)=O)ccc3O[C@@H]2[C@H](CO)O1)c1ccccc1	none (no result: SMARCA2 act, NadD block, GRIN3A LBD mod, Vif imaging, SKN-1 inh)
COc1cc2ccccc2cc1C(=O)Nc1cccnc1	esBAF inh 48
